Assay outcomes: PubChem, Broad Institute
aSyn 5UTR act: Activators via SNCA 5'UTR binding, MLPCN. activity score, % (tested at 7.5 µM), hits read low. AID 1814. 300,000 tested, 7.1% active. alpha-synuclein 5'UTR reporter, activators screen; in the data active means activity score below about -60%
Numbers without * were called inactive. These entries were drawn from the full list.

SMILES | aSyn 5UTR act
O=C(O)c1ccc2c3n(nc2c1)-c1ccc(Cl)cc1CO3 | -161*
O=C(NCc1ccco1)c1nc2ccccc2s1 | -107*
Cc1cc(N/N=C/c2ccncc2)nc2ccccc12 | -137*
O=[N+]([O-])c1cccc(/C=C/c2ccncc2)c1 | -65*
O=C(Nc1ccccc1)c1ccc(Br)o1 | -73*
N#C/C(=C\c1ccc(N2CCOCC2)o1)C(=O)Nc1ccc(O)cc1 | -101*
O=C(c1ccc2c(c1)OCO2)N1CCN(c2cccc(C(F)(F)F)c2)CC1 | -77*
COc1ccc(C(=O)Nc2ccccc2C(=O)Nc2cccc(C)n2)cc1 | -86*
N#Cc1c(Cl)nsc1NC(=O)c1ccccc1 | -66*
COC(=O)c1cn[nH]c1NC(=S)Nc1ccc(C)cc1Cl | -127*
O=c1[nH]c(COc2ccc(Cl)cc2Br)nc2ccccc12 | -123*
O=c1cc(COc2ccc(Cl)c(Cl)c2)nc2sccn12 | -83*
COCCSc1nnc(NC(=O)C2CCCCC2)s1 | -63*
Nn1c(-c2ccccn2)nnc1-c1ccccn1 | -96*
COc1ccc2c(c1)[nH]c1c(=O)n(/N=C/C3C(C)C=C(C)CC3C)c(=O)[nH]c12 (stereo unspecified) | 58
COC(=O)Cc1c(C)c2ccc(OC3CCCCC3=O)c(C)c2oc1=O (stereo unspecified) | -65*
CCOCC(=O)Nc1nc2ccc(OCC)cc2s1 | -73*
c1coc(CNc2nc(-c3cccs3)cs2)c1 | 107
O=C(COc1ccc2cc(Br)ccc2c1)N1CCCC1 | -62*
CC(=O)Nc1cnc(NC(=O)c2cccc(F)c2)cc1C | -148*
CCc1ccc2nc(/N=C(\N)NC(=O)c3ccccc3)nc(C)c2c1 | -120*
CN1CCN(c2ccc(NC(=S)NC(=O)/C=C/c3ccco3)cc2)CC1 | -147*
Cc1cc(F)ccc1NC(=O)Nc1ccc2c(c1)OCO2 | -72*
CC(/C=N/NC(=O)CN1CCN(Cc2ccc(Cl)cc2)CC1)=C\c1ccco1 | -87*
COc1ccc(S(=O)(=O)N2CCOCC2)cc1NC(=O)CCNC(=O)c1ccc(Br)cc1 | 77
SMILES | aSyn 5UTR act
O=C(Nc1ccc2c(c1)OCCO2)NC12CC3CC(CC(C3)C1)C2 | -195*
O=C(Nc1nccs1)c1ccc(Br)s1 | -153*
CSc1ccccc1NC(=O)c1cc(-c2cccs2)on1 | -235*
Nc1ccccc1SC1CC(=O)N(c2ccc3c(c2)OCCO3)C1=O (stereo unspecified) | -78*
CCN(CC)CCn1c(=N)n(CC(=O)c2ccc(C)cc2)c2ccccc21 | -125*
Cn1cccc1C(=O)C(=O)Nc1cc(Cl)cc(Cl)c1 | -155*
O=C(N/N=C/c1ccc(OC(=O)c2cccs2)cc1)c1ccccn1 | -98*
COc1ccc(OCCCC(=O)Nc2ccc3c(c2)OCCO3)cc1 | -132*
COc1ccc(-c2csc(NC(=O)CSc3n[nH]c(C)n3)n2)cc1 | -104*
Cc1cccc(NC(=O)C2Cc3ccccc3O/C2=N\O)c1 (stereo unspecified) | -138*
Cc1ccc(NC(=O)Nc2cccc(C)n2)cc1 | -76*
Cc1ccc(NC(=O)CSc2ncc3ccccn23)cc1 | -67*
COc1cccc(NC(=S)/C(=C(\[O-])c2ccc(OC(F)F)cc2)[n+]2ccccc2)c1 | -66*
O=C(NC(=S)Nc1ccc2c(c1)OCCO2)c1cccc2ccccc12 | -82*
Cc1cc2n(n1)C(c1ccc(N(C)C)cc1)Nc1ccccc1-2 (stereo unspecified) | -156*
O=C(NC1CCCC1)c1cc(-c2ccc(Cl)cc2Cl)on1 | -122*
O=C(Nc1nnc(Cc2ccccc2)s1)c1ccccc1 | -160*
O=C(CSc1ccccc1)N1CCc2ccccc21 | -113*
O=C(Nc1ccc(CN2CCOCC2)cc1)c1ccc(F)cc1 | -117*
COCn1c(COc2ccc3ccccc3c2)nc2ccccc21 | -92*
Cc1nn(Cc2c(F)c(F)c(F)c(F)c2F)c(C)c1NC(=O)c1cccc(COc2ccccc2Cl)c1 | -97*
COc1cc(OC)c(C(=O)Nc2ccc3ccccc3c2)cc1OC | -232*
CC(=O)Nc1ccc(-c2csc(Nc3ccccn3)n2)cc1 | -161*
Cc1ccc(C(=O)Nc2cc3c(cc2Cl)OCCCO3)cc1 | -145*
CCCCCOc1ccc(/C=C/c2c([N+](=O)[O-])c(=O)n(C)c(=O)n2C)cc1 | -175*
SMILES | aSyn 5UTR act
O=C(Nc1ccccc1)Nc1cccc(Cl)c1Cl | -237*
Cn1c(/C(C#N)=C(\O)c2ccc([N+](=O)[O-])s2)nc2ccccc21 | -115*
O=C(/C=C/c1ccc2c(c1)OCO2)Nc1nc2ccc(F)cc2s1 | -110*
O=C(Nc1ccccc1)C(=O)Nc1ccc2c(c1)N(C(=O)C1CC1)CCC2 | -121*
Cc1nc2cc(-c3ccccc3)nn2c(C)c1CCC(=O)NCc1ccco1 | 53
O=C(Nc1cccc(-c2cnc3ccccc3n2)c1)c1cccc(NC(=O)c2ccco2)c1 | -95*
Cc1nc(SC(C)C(=O)NCC2CCCO2)c2cc(-c3ccccc3)sc2n1 (stereo unspecified) | -107*
Cc1cccn2c(CN(C)CCC3CCCCO3)c(C(=O)N3CCCCC3)nc12 (stereo unspecified) | -69*
CCC(C)NC(=S)Nc1ccc2nc(N3CCN(CC)CC3)cc(C)c2c1 (stereo unspecified) | -95*
CC(C)CNC(=O)c1coc(=O)c(Br)c1 | -87*
NC(=O)C1CCCN(C(=S)Nc2cccc3ccccc23)C1 (stereo unspecified) | -90*
Cc1ccc(C(=O)Nc2nnc(SCC(=O)N3CCCc4ccccc43)s2)cc1 | 74
O=C(Nc1ccc(Br)cc1Cl)c1cnccn1 | -70*
Cc1ccc(/C=N/c2sc3c(c2C(N)=O)CCCC3)o1 | -114*
CCOc1ccc(-c2csc(Cn3c(CN4CCN(C)CC4)nc4ccccc4c3=O)n2)cc1 | -66*
O=C(NCc1csc(-c2cccs2)n1)C1CCCCC1 | -67*
O=c1c2c(nc3c(-c4ccc(Cl)cc4)c[nH]n13)CCCC2 | 66
CC(C)(C)c1ccc(OCCn2ccccc2=O)cc1 | -154*
O=C(NNC(=O)c1ccccc1O)c1cc2ccccc2o1 | -86*
O=C1Nc2ccccc2S/C1=C/Nc1cccc(Cl)c1 | -203*
COc1ccc2nc(NC(=S)N(C)C)sc2c1 | -81*
COc1cc(NC(=O)c2csc3c2CCCC3)ncn1 | -153*
COc1ccc(C(=O)Nc2ccc(Oc3nc(C)nc4sc(-c5ccccc5)cc34)cc2)cc1OC | -120*
CCCOc1ccc(OCCSc2ncccn2)cc1 | -167*
Cc1cc(C(=O)Nc2sc3c(c2C#N)CCC3)no1 | -107*
SMILES | aSyn 5UTR act
CCN(CC)Cc1c(NC(=O)c2ccccc2)sc(C)c1C | -87*
CC(C)COC(=S)Nc1ccccc1 | -83*
C=C1C(=O)O[C@@H]2[C@H]1[C@@H](OC(=O)/C(C)=C/C)C/C(C)=C\C(=O)/C=C(\C)[C@@H]2O | -311*
Nc1nc(-c2ccc(Br)cc2)cs1 | -99*
Cc1cccc(-c2nc(=S)c3c(o2)CCCC3)c1 | -133*
O=C(Nc1ccc2nn(-c3ccc(F)cc3)nc2c1)c1cccnc1 | -94*
Cc1ccc(C2/C(=C(/O)c3cnn(-c4ccccc4)c3C)C(=O)C(=O)N2CCCN2CCOCC2)o1 (stereo unspecified) | -111*
COc1ccc(OCc2cccc(C(=O)Nc3cc(C)on3)c2)cc1 | 66
O=[N+]([O-])c1cccc(-c2csc(Nc3ccccc3)n2)c1 | -299*
CCNc1ccc(Br)cc(C(=O)/C=C/c2ccccc2Cl)c1=O | -68*
Fc1ccccc1CSc1nnc(-c2ccccc2)o1 | -152*
COc1ccc(CNc2ccc(C)c(C)c2)cc1 | -72*
COc1ccccc1/C=C/C=N/NC(=O)c1ccco1 | -112*
COc1ccc(C(=O)Nc2cc3c4c(c2)CC(=O)N4CCC3)c(OC)c1 | -90*
CC(=O)c1ccc(NC(=O)Nc2ccc3c(c2)nc(C)n3C)cc1 | -148*
CC(=O)c1ccc(S(=O)(=O)N(Cc2cc3cc4c(cc3[nH]c2=O)OCCO4)CC2CCCO2)cc1 (stereo unspecified) | -180*
